Assay outcomes as filed in PubChem BioAssay.
An excerpt weighted towards active compounds, which were near 2.2% of everything screened.
TMEM16A act: activators or potentiators of mouse TMEM16A chloride channel; Q8BHY3; HEK293 TMEM16A/YFP-H148Q/I152L, iodide quench fluorescence; stronger effect = lower value; B-score at 10 µM; actives 0.3% (n = 340,000);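 active = fluorescence-ratio B-score plate-corrected deviation score at least 3 library SD below zero, with starting fluorescence score within 5 deviations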;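 also: channel opened by trigger with iodide after compound preincubation; score built on the fluorescence ratio of max minus min over baseline; more negative score means more quench and so TMEM16A activation or potentiation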
NOD2 RIPK2 PPI: blocks binding of human NOD2 to RIPK2; O43353; CHO BLA complementation NOD2-RIPK2, CCF4 ratio; inhibition, % at 4.98 µM; actives 0.38% (n = 360,000); in the data active = inhibition above about 21%
TLR4-MyD88 BLA: TLR4-MyD88 interaction inhibition in cells; O00206+Q99836; HeLa CL3-4 TLR4/MyD88 BLA complementation, FRET ratio; inhibition, % at 8.4 µM; actives 0.18% (n = 200,000); AID 861; in the data active = inhibition above about 25%
GRK2 inh: inhibitors of human GRK2 displacing RNA aptamer. actives 0.59% (n = 330,000). inhibition of aptamer binding, % at 10 µM. bead flow cytometry, FAM-aptamer displacement from GRK2;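 active = inhibition of aptamer binding above 40%, roughly 3 SD of noise, on plates passing a quality check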;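 also: median bead fluorescence of bound FAM aptamer so fluorescent compounds give negative values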
ANO1 block: inhibitors of mouse TMEM16A calcium-activated chloride channel | Q8BHY3 | HEK293 TMEM16A/YFP iodide influx fluorescence, ionomycin | normalized B-score (activity score, 25-100; higher = stronger inhibition) at 10 µM | actives 1.2% (n = 310,000);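 active = ratio plate-corrected score three or more library SD toward inhibition, starting fluorescence score within five deviations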;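 also: score derived from kinetic fluorescence span divided by baseline fluorescence per well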
TLR9-MyD88 inh: TLR9-MyD88 interaction inhibition | Q9NR96+Q99836 | CHO BLA complementation TLR9-MyD88, CCF4 FRET ratio | inhibition, % at 4.98 µM | actives 0.21% (n = 340,000);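 active = inhibition above the mean over all tested compounds plus 3 SD, cut at about 21% in these data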
TMEM16A reconf: reconfirmed blocker of mouse TMEM16A calcium-activated chloride channel | actives 39% (n = 2,300) | shares compounds with ANO1 block | inhibition, % at 10 µM | HEK293 TMEM16A/YFP-H148Q, iodide quench fluorescence; ionomycin added to raise cell calcium | AID 652189;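 active = mean duplicate percent inhibition, scaled so buffer wells are 0 and the reference blocker 100, over three buffer SD above buffer mean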
TMEM16A Ca cntr: alters calcium mobilization in TMEM16A HEK293 cells, counter-screen. shares compounds with ANO1 block. TMEM16A/YFP HEK293, Fluo4 calcium mobilization. calcium response (% of ionomycin), % at 10 µM. actives 2% (n = 2,300);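 active = duplicate-averaged calcium signal over 20% of the ionomycin maximum, relative to buffer baseline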;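 also: each well's signal is peak minus trough fluorescence divided by its pre-addition baseline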
YFP-HEK293 quench: acts in parental YFP-HEK293 cells lacking TMEM16A, counter-screen; shares compounds with ANO1 block; iodide YFP quench, ionomycin; 2,300 tested, under 10 active; YFP ratio F(max-min)/F0 at 10 µM;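 active = yellow fluorescent protein signal ratio exceeding the buffer control mean by over 5 SD of those controls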;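 also: ratio is mean of duplicate wells from kinetic YFP trace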
ClC-1 inh: rat ClC-1 inhibition, TMEM16A specificity screen | 2,300 tested, under 10 active | ratio percent, % at 10 µM | CHO ClC-1-YFP, iodide influx fluorescence quench; iodide control reads 0, buffer control 100 | shares compounds with ANO1 block;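 active = duplicate-mean ratio percent above the mean of iodide-only control wells, which defines zero, plus 5 of their SD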;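 also: higher percent means stronger block of ClC-1 iodide influx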
A number is an active result; . = inactive; / = not tested or not shown.

SMILES	TMEM16A act	NOD2 RIPK2 PPI	TLR4-MyD88 BLA	GRK2 inh	ANO1 block	TLR9-MyD88 inh	TMEM16A reconf	TMEM16A Ca cntr	YFP-HEK293 quench	ClC-1 inh
O=C(N/N=C/c1sc(N2CCOCC2)nc1-c1ccccc1)c1cccc(S(=O)(=O)N2CCOCC2)c1	.	.	/	.	.	.	.	.	.	.
COC(=O)C1=C(C)NC(C)=C(C(=O)OC)C1C(=O)OCc1nnc(-c2ccccc2Cl)o1	.	.	/	/	/	.	/	/	/	/
CN1CCN(CCCNCc2cn(CCC#N)c3ccccc23)CC1	.	.	/	.	.	.	/	/	/	/
Cc1ccc(-n2nnnc2SCC(=O)NC(=O)Nc2ccc3c(c2)OCCO3)cc1	.	.	.	.	.	.	/	/	/	/
O=C(c1ccc(Cl)cc1)C1CCN(C(=O)N2CCOCC2)CC1	.	.	.	.	.	.	/	/	/	/
O=C1NC(CCO)C(=O)NC1CCO (centres undefined)	.	.	/	/	/	.	/	/	/	/
O=c1[nH][nH]c2c1[C@H](c1ccccc1)O[C@H](C1CCCCC1)C2	/	.	/	/	/	/	/	/	/	/
CCCC1(CCC)NC(=O)N(CC(=O)Nc2cccc(OC)c2)C1=O	.	.	.	.	100	.	.	.	.	.
COCCCN(C(=O)c1ccco1)c1nc(-c2ccc(OC)cc2)cs1	.	.	/	.	.	.	/	/	/	/
CSc1ccccc1C(=O)NCC1CCCO1 (centres undefined)	.	.	.	.	100	.	.	.	.	.
CCC(C)Oc1nc(C)cc(C)c1S(=O)(=O)c1ccccc1C (centres undefined)	.	.	.	.	100	.	.	.	.	.
CN1c2ccccc2C(O)=C(C(=S)Nc2ccc(F)c(Cl)c2)S1(=O)=O	.	.	.	.	100	.	62%	.	.	.
CSc1ccc(-c2nc(CSCC(=O)N3CCOCC3)c(C)o2)cc1	.	.	.	.	25	.	28%	.	.	.
Cc1ccc(OCC(=O)Nc2ccncc2)c(C)c1	.	.	/	.	25	.	.	.	.	.
CCN(CC(=O)Nc1ccc(OC)cc1)C(=O)c1ccc2c(=O)n3c(nc2c1)CCC3	.	.	/	.	/	.	/	/	/	/
CC(=O)NS(=O)(=O)c1ccc(NC(=O)c2ccccc2F)cc1	.	.	.	.	25	.	.	.	.	.
O=C(COCc1nc2ccccc2c(=O)[nH]1)NC1CCCC1	.	.	.	.	100	.	.	.	.	.
CC(=O)Oc1ccc(CC(C(=O)O)N2C(=O)c3ccccc3C2=O)cc1 (centres undefined)	.	.	/	.	.	.	/	/	/	/
O=C(CCc1ccccc1)NNC(=S)NC(=O)c1ccc(Cl)cc1	/	/	.	.	100	/	25%	65%	.	.
COc1ccc(NS(=O)(=O)c2ccc3oc4ccccc4c3c2)cn1	.	.	.	.	25	.	.	.	.	.
O=S(=O)(NCCOCC(F)(F)C(F)F)c1ccc2oc3ccccc3c2c1	.	.	.	.	25	.	24%	.	.	.
COCCN(C(=S)Nc1ccc(C(C)C)cc1)C(C)c1cccs1 (centres undefined)	.	.	.	.	25	.	.	.	.	.
COc1ccc(CCNc2nc(-c3sc(C)nc3C)cs2)cc1OC	.	.	.	.	100	.	34%	.	.	.
C=CCNC(=S)N(CC=C)C1CCS(=O)(=O)C1 (centres undefined)	.	.	.	.	.	.	/	/	/	/
COc1ccc(C(CNc2ccc(S(C)(=O)=O)cc2[N+](=O)[O-])N(C)C)cc1OC (centres undefined)	.	.	/	.	.	.	/	/	/	/
CCC1CCc2sc(C(=O)OCC(=O)N(CCOC)c3c(N)n(Cc4ccccc4)c(=O)[nH]c3=O)cc2C1 (centres undefined)	.	.	/	.	.	.	/	/	/	/
CC(=O)Nc1ccc(S(=O)(=O)N(C)CC(=O)Nc2ccccc2N2CCCC2)cc1	.	.	/	.	.	.	/	/	/	/
COc1cccc(OCCOCC(O)CN2CCN(Cc3ccc(Cl)cc3)CC2)c1 (centres undefined)	.	.	.	.	.	.	/	/	/	/
